# The supplement of paper PMC8253809
# Columns and labels:
# Assay in all cases: growth inhibition (% activity, log2 RLU normalised to DMSO / staurosporine); higher = more growth inhibition
# Conditions in all cases: 33 µM
# [1] = system: DIPGX29 (H3.3 K27M diffuse intrinsic pontine glioma line)
# How it was run: (§1)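 The growth-inhibition value comes from CellTiter-Glo luminescence, log2-transformed, normalised per plate to % activity between solvent and positive control wells, and taken as the median over replicates. Treatment of pHGG cell lines and H9-derived neural stem cells with approved drugs was at a single final concentration of about 33 μM, in triplicate, for 7 days at 37 °C, 5% CO2.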
# [2] = system: DIPGX37 (H3.3 K27M diffuse intrinsic pontine glioma line)
# How it was run: as §1
# [3] = system: DIPGX7 (H3.3 K27M diffuse intrinsic pontine glioma line)
# How it was run: as §1
# [4] = system: DIPGX9 (diffuse intrinsic pontine glioma line)
# How it was run: as §1
# [5] = system: HGGX39 (paediatric high-grade glioma line)
# How it was run: as §1
# [6] = system: HGGX6 (H3.3 G34R paediatric high-grade glioma line)
# How it was run: as §1
# [7] = system: HNSC
# How it was run: as §1
# [8] = system: SUDIPGIV (diffuse intrinsic pontine glioma line)
# How it was run: as §1
# [9] = system: SUDIPGVI (diffuse intrinsic pontine glioma line)
# How it was run: as §1
# [10] = system: SUDIPGXIII (diffuse intrinsic pontine glioma line)
# How it was run: as §1
Compound,growth inhibition [1] [%],growth inhibition [2] [%],growth inhibition [3] [%],growth inhibition [4] [%],growth inhibition [5] [%],growth inhibition [6] [%],growth inhibition [7] [%],growth inhibition [8] [%],growth inhibition [9] [%],growth inhibition [10] [%]
COC(=O)[C@H](Cc1ccccc1)NC(=O)[C@@H](N)CC(=O)O,-2.32,-1.81,-2.17,-2.28,-1.24,0.801,-5.7,-2.58,-1.43,-6.7
Nc1cccc2c1CN(C1CCC(=O)NC1=O)C2=O (stereo not given),0.182,0.237,4.3,2.15,4.65,4.94,4.5,1.6,2.41,-0.527
Cc1ccc(N(CC2=NCCN2)c2cccc(O)c2)cc1,-5.09,-4.29,-2.56,-2.27,-2.42,-3.2,1.6,-4.67,-4.28,-1.14
CO[C@H]1O[C@@H]2O[C@@]3(C)CC[C@H]4[C@H](C)CC[C@@H]([C@H]1C)[C@@]24OO3,0.229,0.466,1.37,2.08,3.99,5.37,3.37,13.7,1.25,14.3
CC(C)c1nc(N(C)S(C)(=O)=O)nc(-c2ccc(F)cc2)c1C=CC(O)CC(O)CC(=O)O (stereo not given),7.07,-1.35,16.7,4.14,24.4,15.9,73.3,21.5,-6.26,17
CC1(C)[C@@H](OC(=O)CCC(=O)O)CC[C@]2(C)[C@H]3C(=O)C=C4[C@@H]5C[C@@](C)(C(=O)O)CC[C@]5(C)CC[C@@]4(C)[C@]3(C)CC[C@@H]12,-0.0896,-1.93,-0.476,-0.36,1.22,-0.666,0.455,-0.927,2.1,0.0653
Cc1cc(N)c2ccccc2[n+]1CCCCCCCCCC[n+]1c(C)cc(N)c2ccccc21,39.6,46.2,35.4,41.1,55.5,36.2,57.8,50,50.9,52.5
COc1ccc([C@@H]2Sc3ccccc3N(CCN(C)C)C(=O)[C@@H]2OC(C)=O)cc1,-1.14,-1.86,0.795,-0.923,-2.92,-0.0969,-0.232,-1.32,-1.92,0.713
CS(=O)(=O)Nc1ccc([N+](=O)[O-])cc1Oc1ccccc1,0.913,1.17,0.12,0.568,2.03,-1.72,27.3,-3.67,-1.3,-2.23
CC(C)C[C@H](NC(=O)[C@H](Cc1ccccc1)NC(=O)c1cnccn1)B(O)O,53.3,60.7,60,59.1,58.5,60.1,64.2,59.3,56.3,69.9
C[C@]12CC[C@@H]3c4ccc(O)cc4CC[C@H]3[C@@H]1CC[C@@H]2O,-1.16,1.54,-0.611,-0.154,0.663,2.45,-4.69,-0.561,-3.66,1.49
CCCOc1ccc2[nH]c(NC(=O)OC)nc2c1,6.12,5.82,6.31,9.95,7.33,9.96,66.6,11.4,-1.9,3.23
Nc1ncn([C@H]2C[C@H](O)[C@@H](CO)O2)c(=O)n1,2.35,0.227,3.51,4.93,4.99,3.19,27.6,5.46,2.19,1.68
C[C@@H]1CN(c2c(F)c(F)c3c(=O)c(C(=O)O)cn(C4CC4)c3c2F)C[C@H](C)N1,-1.92,-8.88,-0.67,-1.75,1.32,-0.41,1.66,-2.13,-5.84,-3.56
NCCC(O)(P(=O)(O)O)P(=O)(O)O,0.943,2.91,2.33,0.0373,2.9,1.86,2.52,1.34,2.52,0.475
CC(C)c1c(C(=O)Nc2ccccc2)c(-c2ccccc2)c(-c2ccc(F)cc2)n1CC[C@@H](O)C[C@@H](O)CC(=O)O,16.8,-10,21.8,7.54,42.1,23,65.6,32.1,-0.629,39.2
CN(C)CCOc1ccc(/C(=C(/CCCl)c2ccccc2)c2ccccc2)cc1,2.43,1.15,6.73,0.45,5.94,5.5,2.79,2.82,0.578,-0.556
CN1CCC(=C2c3ccccc3CCc3cccnc32)CC1,-2.68,0.139,0.133,-1.74,-1.55,-5.77,24.2,-1.91,-8.64,1.19
CC(C)(O)c1ccccc1CC[C@@H](SCC1(CC(=O)O)CC1)c1cccc(/C=C/c2ccc3ccc(Cl)cc3n2)c1,-0.862,0.461,-2.4,-1.33,-0.172,-2.63,-3.15,-1.21,-0.324,-15.7
CCC(=O)OCC(=O)[C@@]1(OC(=O)CC)[C@@H](C)C[C@H]2[C@@H]3CCC4=CC(=O)C=C[C@]4(C)[C@@]3(F)[C@@H](O)C[C@@]21C,0.0157,2.23,0.0573,4.05,3.08,1.77,-4.87,-0.108,0.781,1.98
COc1cc(NS(=O)(=O)c2ccc(N)cc2)nc(OC)n1,1.59,1.08,2.92,1.55,1.71,2.67,1.56,0.337,2.95,-1.53
